PubChem BioAssay (NCI)
Several values for one entry are separate records, joined by “and”; a condition that tells them apart may be missing. Equal values may be shown once. Compounds without any hit were thinned out: in the full panel of roughly 83,000, 20% have a hit.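 Method: cells in 96-well plates; compound added at one concentration; 48 h incubation; percent growth measured; values under 10 scored active.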 Activity calls are given as the source filed them.

Experiments:
Assay in all cases: NCI-60 one-dose screen, 48 h (100 = growth as untreated, 0 = no growth, -100 = all killed)
HT29 colon = tested on: HT29 colon
SNB-75 CNS = tested on: SNB-75 CNS
SNB-19 CNS = tested on: SNB-19 CNS
U251 CNS = tested on: U251 CNS
PC-3 prostate = tested on: PC-3 prostate
SK-MEL-5 melanoma = tested on: SK-MEL-5 melanoma
UACC-62 melanoma = tested on: UACC-62 melanoma
LOX IMVI melanoma = tested on: LOX IMVI melanoma
SK-MEL-28 melanoma = details: 10 µM unless noted
SK-MEL-2 melanoma = tested on: SK-MEL-2 melanoma
EKVX NSCLC = tested on: EKVX NSCLC
SN12C renal = tested on: SN12C renal
UO-31 renal = tested on: UO-31 renal
TK-10 renal = tested on: TK-10 renal
ACHN renal = tested on: ACHN renal
CAKI-1 renal = details: 10 µM unless noted
A498 renal = tested on: A498 renal
CCRF-CEM leukemia = tested on: CCRF-CEM leukemia
MOLT-4 leukemia = tested on: MOLT-4 leukemia
HCT-15 colon = details: 10 µM unless noted

Measured: growth

CC(C)(C)c1ccc(O)c(CNC2CCCCC2)c1
inactive: HT29 colon; 10 µM unless noted 79.1% and 95.2% | SNB-75 CNS; 10 µM unless noted 86% and 82.8% | SNB-19 CNS; 10 µM unless noted 89.2% and 90.9% | U251 CNS; 10 µM unless noted 97.6% and 88% | PC-3 prostate; 10 µM unless noted 82.5% and 83.8% | SK-MEL-5 melanoma; 10 µM unless noted 92.6% and 79.2% | UACC-62 melanoma; 10 µM unless noted 96.6% and 79.7% | LOX IMVI melanoma; 10 µM unless noted 86.2% and 97.6% | SK-MEL-28 melanoma 105% and 98.3% | SK-MEL-2 melanoma; 10 µM unless noted 94.6% | EKVX NSCLC; 10 µM unless noted 108% | SN12C renal; 10 µM unless noted 102% and 91.4% | UO-31 renal; 10 µM unless noted 65.7% and 78.9% | TK-10 renal; 10 µM unless noted 92.4% | ACHN renal; 10 µM unless noted 116% and 91.3% | CAKI-1 renal 111% and 97.5% | A498 renal; 10 µM unless noted 110% and 91.8% | CCRF-CEM leukemia; 10 µM unless noted 91.8% and 86.6% | MOLT-4 leukemia; 10 µM unless noted 98.1% and 81.2%

CNC(=O)c1cc(Oc2ccc(CC(=O)Nc3cc(C(C)(C)C)nn3C)cc2)ccn1
active: MOLT-4 leukemia; 10 µM -64.3%
inactive: HT29 colon; 1 µM 90.7% | HT29 colon; 10 µM 94.1% | HT29 colon; 30 µM 86.5% | SNB-75 CNS; 1 µM 51.3% | SNB-75 CNS; 10 µM 68% | SNB-75 CNS; 30 µM 77.9% | SNB-19 CNS; 1 µM 71.4% | SNB-19 CNS; 10 µM 65.3% | SNB-19 CNS; 30 µM 81.3% | U251 CNS; 1 µM 86% | U251 CNS; 10 µM 84.5% | U251 CNS; 30 µM 90.3% | PC-3 prostate; 1 µM 77.9% | PC-3 prostate; 10 µM 77.1% | PC-3 prostate; 30 µM 85.5% | SK-MEL-5 melanoma; 1 µM 22.8% | SK-MEL-5 melanoma; 10 µM 30.8% | UACC-62 melanoma; 1 µM 62.2% | UACC-62 melanoma; 10 µM 42% | UACC-62 melanoma; 30 µM 56.3% | LOX IMVI melanoma; 1 µM 76.6% | LOX IMVI melanoma; 10 µM 48.9% | LOX IMVI melanoma; 30 µM 56.2% | SK-MEL-2 melanoma; 1 µM 67.9% | SK-MEL-2 melanoma; 10 µM 55.6% | SK-MEL-2 melanoma; 30 µM 78.3% | EKVX NSCLC; 1 µM 73.5% | EKVX NSCLC; 10 µM 62% | EKVX NSCLC; 30 µM 49.2% | SN12C renal; 1 µM 72.8% | SN12C renal; 10 µM 78.6% | SN12C renal; 30 µM 87.1% | UO-31 renal; 1 µM 77.1% | UO-31 renal; 10 µM 93.2% | UO-31 renal; 30 µM 113% | TK-10 renal; 1 µM 95.2% | TK-10 renal; 10 µM 80.4% | TK-10 renal; 30 µM 103% | ACHN renal; 1 µM 67.7% | ACHN renal; 10 µM 67.8% | ACHN renal; 30 µM 73.4% | A498 renal; 1 µM 69.3% | A498 renal; 10 µM 31.2% | A498 renal; 30 µM 54.8% | CCRF-CEM leukemia; 1 µM 73.3% | CCRF-CEM leukemia; 10 µM 66.1% | CCRF-CEM leukemia; 30 µM 62.9% | MOLT-4 leukemia; 1 µM 78% | MOLT-4 leukemia; 30 µM 65.6%

NC(=S)NS(=O)(=O)c1ccc(N)cc1
inactive: HCT-15 colon 96.8% | HT29 colon; 10 µM unless noted 109% | SNB-75 CNS; 10 µM unless noted 93% | SNB-19 CNS; 10 µM unless noted 113% | PC-3 prostate; 10 µM unless noted 102% | SK-MEL-5 melanoma; 10 µM unless noted 101% | UACC-62 melanoma; 10 µM unless noted 119% | LOX IMVI melanoma; 10 µM unless noted 105% | SK-MEL-28 melanoma 109% | SK-MEL-2 melanoma; 10 µM unless noted 109% | SN12C renal; 10 µM unless noted 109% | UO-31 renal; 10 µM unless noted 88.1% | TK-10 renal; 10 µM unless noted 110% | ACHN renal; 10 µM unless noted 96.5% | CAKI-1 renal 94.8% | A498 renal; 10 µM unless noted 82.8% | CCRF-CEM leukemia; 10 µM unless noted 106% | MOLT-4 leukemia; 10 µM unless noted 101%
